Rows were chosen to be rich in hits. Some 21% of all compounds tested hit in one or more screens of this group.
NS1 inh: qHTS Assay for Inhibitors of Influenza NS1 Protein Function; AID 2326, 2010; Potency, µM (series often up to 46.1 µM), inactives show top-dose activity, positive = more growth; 270,000 tested, 0.4% active; calls by dose curve; note: potency is the fitted concentration of half-maximal effect; actives are rising curves; nearly all actives have a fitted effect of over 50% in size
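Compounds were scored for reversing the slow growth caused by influenza A NS1 in S. cerevisiae, measured by optical density at 600 nm. Assay medium contained 2% galactose at pH 6.0; NS1-free yeast of the same strain were the positive control.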
Pf growth 96h: Primary qHTS for delayed death inhibitors of the malarial parasite plastid, 96 hour incubation. P. falciparum luciferase reporter growth, 96 h. Potency, µM (top dose mostly 28.7 µM), inactives show top-dose activity change, negative = inhibition, most hits filed as inhibitors. 320,000 tested, 6.9% active. AID 504834, 2011; note: potency is the fitted concentration of half-maximal effect; % is set by controls: 0 for no effect and ±100 for the full control effect
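Luminescence readout: decreased luciferase signal marks inhibited growth of reporter-expressing P. falciparum in infected red cells (2% hematocrit, 0.05% parasitemia final), exposed to compound two generations (96 h, 37 C, 5% CO2).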
CHX counter: Cycloheximide Counterscreen for Small Molecule Inhibitors of Shiga Toxin | max response, % | cell reporter, cycloheximide protein synthesis inhibition counterscreen | 300,000 tested, 12% active; in the data active = max response mostly above about 13%, no sharp cut-off; inactive = mostly below about 14%; note: read at 38.3 µM for the half of the compounds with a filed dose; 0% is about no effect
Shiga inhibitor: A qHTS for Small Molecule Inhibitors of Shiga Toxin; 290,000 tested, 9.2% active; inhibition, % at 38.7 µM; Vero cells, Shiga toxin protein synthesis inhibition reporter; in the data active = inhibition mostly above about 28%, no sharp cut-off; inactive = mostly below about 43%; note: 0% is about no effect
Sm TGR inh: qHTS Assay for the Inhibitors of Schistosoma Mansoni Peroxiredoxins. AID 485364, 2010. Potency, µM (titrated, usually from 114 µM), for the others: at the top dose activity change, negative = inhibition, most hits filed as inhibitors. purified TGR, DTNB reduction, TNB absorbance 405 nm. 360,000 tested, 3% active; note: potency is the fitted concentration of half-maximal effect; % is set by controls: 0 for no effect and ±100 for the full control effect; nearly all actives have a fitted effect of over 60% in size
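TGR 20 nM + NADPH 100 uM (dispensed conc.), cpd preinc 15 min RT; start with NADPH (500 uM addition) then DTNB (15 mM addition). Kinetic TNB absorbance, 405 nm filter. Four-parameter Hill fit across titration.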
Pf growth 48h: Primary qHTS for delayed death inhibitors of the malarial parasite plastid, 48 hour incubation | P. falciparum luciferase growth in erythrocytes, 48 h | Potency, µM (titrated, usually from 28.7 µM), for the others: at the top dose activity change, negative = inhibition, usual class: inhibitors | 310,000 tested, 5.9% active | AID 504832, 2011; note: potency is the fitted concentration of half-maximal effect; % is set by controls: 0 for no effect and ±100 for the full control effect
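Erythrocytes infected with P. falciparum carrying an integrated firefly luciferase reporter (2% hematocrit, 0.1% parasitemia final) were exposed to compounds in RPMI 1640 with 0.5% Albumax at 37 C, 5% CO2. Growth inhibition was scored as reduced luminescence.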
The depositor's hits bear a star; ? = inconclusive; / = not tested or not shown; [ ] = dose if it differs, or a comment. Unless noted, calls come from the whole dose curve; as a rule, active = well fitted curve in the direction sought with a large enough effect; inconclusive = small, poorly fitted or top-dose-only effect, or another doubt; inactive = no such curve, though single readings can be large; an effect the other way counts as inactive or inconclusive.

SMILES	NS1 inh	Pf growth 96h	CHX counter	Shiga inhibitor	Sm TGR inh	Pf growth 48h
CCCn1ncc(CN2CCC(CO)(Cc3ccc(OC)cc3)CC2)c1C	-1%	0.37µM*	9	7	4%	-3%
Cc1cc(C)cc(C(=O)N(c2ccccn2)C(C)c2ccco2)c1 (configuration not stated)	0%	-20%	1	16	-14%	/
CCCN1CCC(NC(=O)Cc2ccc(C)cc2)CC1	2%	?	-2	-3	-33%	16%
CC1CCN(C(=O)/C=C/c2ccc(C(C)(C)C)cc2)CC1	-11%	1%	39*	21*	-16%	16%
NNC(=O)CCn1c2ccccc2c2ccccc21	0%	?	4	-6	8%	14%
O=C(O)CN(CC(=O)O)c1ccccc1	2%	/	/	/	/	/
O=S(=O)(Nc1cc(C(F)(F)F)ccc1N1CCOCC1)c1ccccc1	3%	?	-3	-1	1%	?
O=C(Nc1cccc([N+](=O)[O-])c1)c1ccc2nsnc2c1	4%	13µM*	17	27	-11%	4%
COc1ccc(Cn2c(SCc3ccccc3C)nc3cc(OC)c(OC)cc3c2=N)cc1	-76%	1.7µM*	-6	-12	-21%	5.9µM*
COc1ccc(OCCSCc2nnc(NC(=O)Nc3ccc(Cl)cc3)s2)cc1	3%	34%	-2	-4	-4%	?
C[C@H]1CCCC(=O)CCC/C=C/c2c(O)cc(O)cc2C(=O)O1	/	/	-4	-11	/	/
COc1ccc(OCCCC(=O)OC(C)C(=O)Nc2ccc(S(N)(=O)=O)cc2)cc1 (configuration not stated)	/	7%	/	/	-2%	-17%
Cc1ccc(/C=N/N2CCN(c3ccccn3)CC2)cc1	/	68%	47*	64*	-7%	86%
Clc1ccc(CNCCc2ccc3c(c2)OCO3)cc1	2%	-9%	2	-3	0%	11%[0.00184 µM]
COc1ccc2nc(Nc3nc4cc5c(cc4s3)OCO5)sc2c1	16%	-4%	23*	64*	-19%	-10%
CC[C@H](C)[C@H](NC(=O)[C@@H](NC(=O)CNC(=O)[C@@H](N)CC(C)C)[C@@H](C)O)C(=O)N1CCC[C@H]1C(=O)NCC(=O)O	/	/	0	-8	/	/
CCC(=O)N1c2ccccc2CC1C(=O)NCc1ccc(OC(C)C)cc1 (configuration not stated)	/	/	/	/	-1%	/
O=C(NCc1cccs1)C1CC(c2ccc(F)cc2)=NO1 (configuration not stated)	/	?	28*	49*	6%	42%
COc1ccc(Br)c2c1-c1nc(NC(=O)c3cccc(C)c3)sc1C2	/	/	/	/	-5%	/
CCOc1ccc2nc(SCC(=O)N3c4ccccc4Sc4ccccc43)c(C#N)cc2c1	5%	?	-5	25	1%	10µM*
Cc1c(NC(=O)C(C)n2cc([N+](=O)[O-])cn2)c(=O)n(-c2ccccc2)n1C (configuration not stated)	/	-4%	11	20	-9%	?
CN(C)C(=O)N1CCN(S(=O)(=O)c2ccc3ccccc3c2)CC1	-6%	10µM*	-3	/	8%	8%
Cc1cccc(C(=O)OCCN2CCOCC2)c1	25%	-21%	26*	41*	6%	38%
CCCN=Cc1sc2ccc(OCC)cc2c1O	-86%	54%	41*	101*	-19%	75%
CC(=O)N/N=C/c1ccccc1OCCOc1cccc(C)c1	-36%	-13%	2	-8	2%	31%
SMILES	NS1 inh	Pf growth 96h	CHX counter	Shiga inhibitor	Sm TGR inh	Pf growth 48h
NC(=S)NC1CC2C=CC1C2 (configuration not stated)	-2%	40%	-2	-6	-17%	76%
CCOc1ccc2[nH]c3c(N4CCC5(CC4)OCCO5)ncnc3c2c1	-5%	12µM*	0	-7	6%	?
O=C1CC(c2cccc(Cl)c2)CC(O)=C1C=NC1CCCC1 (configuration not stated)	-33%	?	-6	-15	14%	?
C/C(=N\NC(=O)c1cccc2ccccc12)c1cccnc1	-4%	-3%	6	6	7%	26%
CS(=O)(=O)c1ccc2nc(NC(=O)Cc3ccccc3)sc2c1	?	-25%	9	18	32%	3%
O=C(NCc1cccs1)c1nn(-c2ccccc2Cl)nc1CO	/	/	/	/	5%	/
CC(C)CCNC(=O)CNC(=S)N(Cc1ccccc1)Cc1cccnc1	2%	?	-3	-8	-7%	-5%
CCOc1ccc(NC(=O)CSc2ccccc2N)cc1	1%	-2%	39*	118*	23%	-5%
NC(=O)/C=C/C(=O)Nc1ccc(Cl)cc1	/	22%	-1	-5	3.5µM*	8%
COc1cc(NC(=O)COC(=O)C=C(C)C)c(C)cc1[N+](=O)[O-]	/	21%	10	22	-15%	10%
C#CCOCCOCCOCCNc1nc(N2CCN(C(=O)[C@H]([C@@H](C)CC)n3cc([C@@H](N)CC(C)C)nn3)CC2)nc(N2CCN(C(=O)[C@H](Cc3cc4ccccc4[nH]3)n3cc([C@@H](N)C(C)CC)nn3)CC2)n1 (some centres not stated)	-8%	1.2µM*	-2	-6	?	4.7µM*
Cc1cccc(/C=N\NC(=O)c2ccc(Cl)cc2)c1O	-6%	-20%	62*	82*	2%	?
Cc1nn(-c2ccccc2)c2c1N(CCCC(=O)NCc1ccc(OC(C)C)cc1)C(=O)CS2	/	/	/	/	-11%	/
CCNc1nnc(SCC(=O)c2cc(C)n(C3CC3)c2C)s1	/	?	/	/	-13%	?
Cc1ccc(C)c(NC(=O)c2cnn3ccccc23)c1	-92%	-12%	14*	66	-35%	/
COc1ccc(/C=C/C(=O)Nc2ccc(Cl)c(Cl)c2)cc1OC	/	/	/	/	13%	/
O=C1NCC(O)=C1C=NCCCO	-10%	?	1	-4	-1%	18%
